Assay results taken from PubChem BioAssay (Tox21).
“And” between values parts separate entries of the source, which are not always exact repeats. Identical values can stand only once. Results filed as inconclusive are left out. Entries that show only a call come without a potency. The source holds several records for some structures; these can differ, active in one and inactive in another. The source made the active and inactive calls. Unless noted, calls follow the shape of the dose curve; as a rule, active = well fitted curve in the direction sought with a large enough effect in the repeat runs; inconclusive = weak or mixed curves; inactive = no such curve, though single readings can be large; an effect the other way counts as inactive or inconclusive.

Key:
[1] = qHTS assay to test for compound auto fluorescence at 535 nm (green) in HEK293 cells (AID 720680)
[2] = qHTS assay to test for compound auto fluorescence at 460 nm (blue) in HEK293 cell free culture (AID 720681)
Outline: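 Test compounds were pinned into cell-free culture medium (DMEM with 10% FBS) and fluorescence was read directly at Ex/Em 405/460 nm. Signals were expressed as fluorescence equivalents of triamterene, with DMSO vehicle as control.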

[3] = qHTS assay to test for compound auto fluorescence at 535 nm (green) in HEK293 cell free culture (AID 720682)
Outline: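 Read-out: 485/535 nm fluorescence intensity, calibrated against fluorescein. Medium only (DMEM + 10% FBS, no cells); test compound or DMSO vehicle added by pintool before plate reading.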

[4] = qHTS assay to test for compound auto fluorescence at 590 nm (red) in HEK293 cell free culture (AID 720683)
Outline: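 Tox21 10K library compounds were pinned into cell-free DMEM with 10% FBS and fluorescence was read at excitation 540 nm. Activity is expressed as Rose Bengal sodium equivalency.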

[5] = qHTS assay to test for compound auto fluorescence at 590 nm (red) in HepG2 cell free culture (AID 720684)
Outline: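 Ex 540 / Em 590 nm read of compound in cell-free MEM (10% FBS). Rose Bengal sodium reference.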

[6] = qHTS assay to test for compound auto fluorescence at 460 nm (blue) in HepG2 cell free culture (AID 720685)
Outline: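 Cell-free plates of MEM plus 10% FBS received 23 nL compound or DMSO vehicle; blue-channel (405/460 nm) intensity scored against triamterene as reference fluorophore.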

[7] = qHTS assay to test for compound auto fluorescence at 535 nm (green) in HepG2 cell free culture (AID 720686)
[8] = qHTS assay to test for compound auto fluorescence at 460 nm (blue) in HepG2 cells (AID 720687)
Outline: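 Cells (2,000/well in MEM with 10% FBS) attached overnight at 37 C, then were exposed to compound or DMSO for 1 hr at 37 C, 5% CO2. Fluorescence read at Ex/Em 405/460 nm, expressed as triamterene-equivalent signal.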

[9] = biological target: Glucocorticoid receptor (Homo sapiens) (UniProt P04150); experiment: qHTS assay to identify small molecule agonists of the glucocorticoid receptor (GR) signaling pathway (AID 720691; active = well fitted activation curve with a large enough effect in the signal ratio in the repeat runs, not every such curve was filed as active; the % refers to the signal ratio)
Outline: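 HeLa GR-bla reporter line; cells pre-incubated 4 h, compound in DMSO 18 h at 37 C; LiveBLAzer B/G FRET substrate 2 h RT; fluorescence intensity read-out.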

[10] = biological target: Glucocorticoid receptor (Homo sapiens) (UniProt P04150); experiment: qHTS assay to identify small molecule antagonists of the glucocorticoid receptor (GR) signaling pathway (AID 720692; active = well fitted inhibition curve with a large enough effect in the signal ratio in the repeat runs, not every such curve was filed as active; the % refers to the signal ratio)
Outline: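 Read-out: beta-lactamase FRET substrate fluorescence, 2 h at room temperature, in HeLa cells stably carrying a GRE-driven bla reporter. Compounds were co-incubated with 5 nM dexamethasone agonist (final) for 18 h at 37 C.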

[11] = qHTS assay to identify small molecule antagonists of the glucocorticoid receptor (GR) signaling pathway - cell viability counter screen (AID 720693); also: nearly all actives have a fitted effect of over 55% in size
[12] = qHTS assay for identifying genotoxic compounds that show differential cytotoxicity against isogenic chicken DT40 cell lines with known DNA damage response pathways - wild type cell line (AID 743012); also: nearly all actives have a fitted effect of over 60% in size
Outline: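 CellTiter-Glo luminescence readout of viability in wild type DT40 cells after 40 h compound exposure at 37 C/5% CO2; 300 cells/well; reagent incubated 30 min at room temperature before reading.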

[13] = qHTS assay for identifying genotoxic compounds that show differential cytotoxicity against isogenic chicken DT40 cell lines with known DNA damage response pathways - Rev3 mutant cell line (AID 743014); also: nearly all actives have a fitted effect of over 55% in size; also: potency is read from the fitted curve at half-maximal effect
[14] = qHTS assay for identifying genotoxic compounds that show differential cytotoxicity against isogenic chicken DT40 cell lines with known DNA damage response pathways - Rad54/Ku70 mutant cell line (AID 743015); also: nearly all actives have a fitted effect of over 60% in size
[15] = qHTS assay to identify small molecule antagonists of the androgen receptor (AR) signaling pathway - cell viability counter screen (AID 743033; also: nearly all actives have a fitted effect of over 45% in size)
[16] = qHTS assay to identify small molecule antagonists of the androgen receptor (AR) signaling pathway using the MDA cell line - cell viability counter screen (AID 743041; also: nearly all actives have a fitted effect of over 45% in size)
Outline: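 In this qHTS counter assay, fluorescence intensity after CellTiter-Fluor addition indicated viability of MDA-kb2 AR-luc cells given compounds and R1881 for 16 h at 37C.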

[17] = biological target: Androgen receptor (Homo sapiens) (UniProt P10275); experiment: qHTS assay to identify small molecule antagonists of the androgen receptor (AR) signaling pathway (AID 743035; active = well fitted inhibition curve with a large enough effect in the signal ratio in the repeat runs, not every such curve was filed as active; the % refers to the signal ratio)
Outline: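 AR-bla HEK293 reporter cells; 4 h settle at 37C/5% CO2; compound + R1881 agonist, 16 h at 37C; LiveBLAzer B/G FRET substrate 2 h RT; fluorescence intensity read. qHTS format.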

[18] = biological target: Androgen receptor (Homo sapiens) (UniProt P10275); experiment: qHTS assay to identify small molecule agonists of the androgen receptor (AR) signaling pathway (AID 743036; active = well fitted activation curve with a large enough effect in the signal ratio in the repeat runs, with a control signal flat, not every such curve was filed as active; the % refers to the signal ratio)
Outline: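 HEK293 cells stably carrying a UAS-driven beta-lactamase reporter (GeneBLAzer AR-UAS-bla-GripTite) were plated at 2,000 cells/well, rested 4 h at 37C, then exposed to compounds in DMSO for 16 h. LiveBLAzer B/G FRET substrate was added for 2 h at room temperature; fluorescence read.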

[19] = biological target: Androgen receptor (Homo sapiens) (UniProt P10275); experiment: qHTS assay to identify small molecule agonists of the androgen receptor (AR) signaling pathway using the MDA cell line (AID 743040; also: nearly all actives have a fitted effect of over 20% in size); conditions: MDA-kb2 AR-luc cells, MMTV luciferase, 16 h; at 70.3 µM (top of the series); stronger effect = higher value
Outline: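 Cell-based luciferase reporter: MDA-kb2, MMTV promoter (AR + GR response elements). 16 h compound exposure at 37C; ONE-Glo, 30 min RT, luminescence.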

[20] = biological target: Androgen receptor (Homo sapiens) (UniProt P10275); experiment: qHTS assay to identify small molecule antagonists of the androgen receptor (AR) signaling pathway using the MDA cell line (AID 743042; also: nearly all actives have a fitted effect of over 55% in size)
Outline: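 MDA-kb2 cells (human breast carcinoma, stably carrying an MMTV-luciferase reporter responsive to AR and GR) were plated at 3,000 cells/well and preincubated 5 hr at 37C, then given compound plus R1881 agonist for 16 h. ONE-Glo luminescence was read.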

Androgen receptor (Homo sapiens), sequence (P10275 whole entry, looked up): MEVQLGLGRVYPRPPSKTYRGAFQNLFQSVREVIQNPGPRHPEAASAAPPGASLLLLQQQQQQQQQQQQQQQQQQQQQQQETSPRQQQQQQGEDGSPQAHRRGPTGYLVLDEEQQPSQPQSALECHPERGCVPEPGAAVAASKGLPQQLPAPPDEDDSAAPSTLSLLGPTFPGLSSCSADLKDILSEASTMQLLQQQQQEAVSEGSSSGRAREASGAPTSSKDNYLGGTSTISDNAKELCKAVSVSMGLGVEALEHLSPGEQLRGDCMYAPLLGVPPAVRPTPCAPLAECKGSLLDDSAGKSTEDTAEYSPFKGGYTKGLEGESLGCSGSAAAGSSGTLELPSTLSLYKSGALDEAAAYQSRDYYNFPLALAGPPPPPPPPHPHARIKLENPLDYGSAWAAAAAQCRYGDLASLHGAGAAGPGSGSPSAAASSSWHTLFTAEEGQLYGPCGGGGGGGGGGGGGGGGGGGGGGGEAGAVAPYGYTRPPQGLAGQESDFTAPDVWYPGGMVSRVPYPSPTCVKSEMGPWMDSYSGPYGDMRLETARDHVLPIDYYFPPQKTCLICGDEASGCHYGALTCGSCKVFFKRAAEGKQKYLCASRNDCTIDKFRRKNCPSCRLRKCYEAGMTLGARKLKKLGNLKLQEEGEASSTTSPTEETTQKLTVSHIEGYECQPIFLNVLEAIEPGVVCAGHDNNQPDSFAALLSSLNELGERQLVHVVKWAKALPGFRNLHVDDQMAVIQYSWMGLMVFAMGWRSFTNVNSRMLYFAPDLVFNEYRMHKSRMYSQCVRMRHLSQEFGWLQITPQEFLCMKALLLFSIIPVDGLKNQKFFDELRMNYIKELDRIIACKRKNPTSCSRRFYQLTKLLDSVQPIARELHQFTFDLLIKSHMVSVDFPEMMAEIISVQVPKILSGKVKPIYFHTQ
Glucocorticoid receptor (Homo sapiens), sequence (P04150 whole entry, looked up): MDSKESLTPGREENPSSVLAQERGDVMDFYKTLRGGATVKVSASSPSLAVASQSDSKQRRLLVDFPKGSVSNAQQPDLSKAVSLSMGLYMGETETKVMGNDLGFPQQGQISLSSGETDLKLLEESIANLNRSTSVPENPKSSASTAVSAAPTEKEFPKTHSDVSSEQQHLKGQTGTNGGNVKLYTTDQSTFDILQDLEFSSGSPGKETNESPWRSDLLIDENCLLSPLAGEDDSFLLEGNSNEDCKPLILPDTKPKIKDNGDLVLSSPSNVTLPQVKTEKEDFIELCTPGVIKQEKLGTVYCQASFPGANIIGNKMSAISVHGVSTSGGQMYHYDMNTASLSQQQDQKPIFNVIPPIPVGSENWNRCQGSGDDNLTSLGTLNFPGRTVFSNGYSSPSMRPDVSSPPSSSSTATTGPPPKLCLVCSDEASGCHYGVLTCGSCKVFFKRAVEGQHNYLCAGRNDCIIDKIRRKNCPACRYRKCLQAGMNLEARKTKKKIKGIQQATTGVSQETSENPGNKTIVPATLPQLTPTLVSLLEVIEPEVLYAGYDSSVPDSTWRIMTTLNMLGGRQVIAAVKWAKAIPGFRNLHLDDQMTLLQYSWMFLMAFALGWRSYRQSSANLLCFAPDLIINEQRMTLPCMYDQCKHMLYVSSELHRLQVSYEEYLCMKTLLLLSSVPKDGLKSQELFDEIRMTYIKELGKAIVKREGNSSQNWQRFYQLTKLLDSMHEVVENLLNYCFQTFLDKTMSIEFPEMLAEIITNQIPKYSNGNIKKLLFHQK

Structure (SMILES)	outcome [1]	Potency [2]	outcome [3]	outcome [4]	outcome [5]	Potency [6]	outcome [7]	Potency [8]	outcome [9]	Potency [10]	Potency [11]	Potency [12]	Potency [13]	Potency [14]	Potency [15]	Potency [16]	Potency [17]	Potency [18]	activity change [19]	Potency [20]
Cc1cc(CC(=O)O)n(C)c1C(=O)c1ccc(Cl)cc1	inactive	inactive	inactive	inactive	inactive	inactive	inactive	inactive	inactive	inactive	inactive	inactive	inactive	inactive	inactive	inactive				
COC(=O)OC	inactive	inactive	inactive	inactive	inactive	inactive	inactive	inactive	inactive	inactive	inactive	inactive	inactive	inactive	inactive	inactive				
CCOC(=O)CC(=O)OCC	inactive	inactive	inactive	inactive	inactive	inactive	inactive	inactive	inactive	inactive	inactive	inactive	inactive	inactive	inactive	inactive				
O=C1O[C@H]([C@H](O)CO)C(O)=C1O	inactive	inactive	inactive	inactive	inactive	inactive	inactive	inactive	inactive	inactive	inactive	inactive	inactive	inactive	inactive	inactive				
O=C(O)C1=NN(c2ccc(S(=O)(=O)O)cc2)C(=O)C1	inactive	inactive	inactive	inactive	inactive	inactive	inactive	inactive	inactive	inactive	inactive	inactive	inactive	inactive	inactive	inactive				
Clc1cccc(Cl)c1NC1=NCCN1	inactive	inactive	inactive	inactive	inactive	inactive	inactive	inactive	inactive	inactive	inactive	inactive	inactive and 61.1 µM (active)	inactive	inactive	inactive				
OB(O)O	inactive	inactive	inactive	inactive	inactive	inactive	inactive	inactive	inactive	inactive	inactive	inactive	inactive	inactive	inactive	inactive				
COC(=O)CCCCC(=O)OC	inactive	inactive	inactive	inactive	inactive	inactive	inactive	inactive	inactive	inactive	inactive	inactive	inactive	inactive	inactive	inactive				
C=C(CC(=O)O)C(=O)O	inactive	inactive	inactive	inactive	inactive	inactive	inactive	inactive	inactive	inactive	inactive	inactive	inactive	inactive	inactive	inactive				
C=CC(=O)NCOCCCC	inactive	inactive	inactive	inactive	inactive	inactive	inactive	inactive	inactive	inactive	inactive	inactive	inactive	inactive	inactive	inactive				
CC(C)=CCC/C(C)=C/C=O	inactive	inactive	inactive	inactive	inactive	inactive	inactive	inactive	inactive	inactive	inactive	inactive	inactive	inactive	inactive	inactive				
CC(C=O)Cc1ccc(C(C)(C)C)cc1 (stereo unspecified)	inactive	inactive	inactive	inactive	inactive	inactive	inactive	inactive	inactive	inactive	inactive	inactive	inactive	inactive	inactive	inactive	inactive	inactive	-2.03% (inactive) and -1.92% (inactive)	inactive
CC(=O)OCc1ccc2c(c1)OCO2	inactive	inactive	inactive	inactive	inactive	inactive	inactive	inactive	inactive	inactive	inactive	inactive	inactive	inactive	inactive	inactive				
CCCCCCC(=O)O	inactive	inactive	inactive	inactive	inactive	inactive	inactive	inactive	inactive	inactive	inactive	inactive	inactive	inactive	inactive	inactive				
CC(C)c1ccc(C(C)C)cc1	inactive	inactive	inactive	inactive	inactive	inactive	inactive	inactive	inactive	inactive	inactive	inactive	inactive	inactive	inactive	inactive				
CS(=O)(=O)c1ccc(Cl)cc1	inactive	inactive	inactive	inactive	inactive	inactive	inactive	inactive	inactive	inactive	inactive	inactive	inactive	inactive	inactive	inactive				
C=CC(C)(C)C	inactive	inactive	inactive	inactive	inactive	inactive	inactive	inactive	inactive	inactive	inactive	inactive	inactive	inactive	inactive	inactive				
